CCT chaperon mod = modulators of cytosolic chaperonin (CCT/TRiC) activity; hit rate 0.3% among 360,000; activity change, % (concentration not given with the values), hits read low; purified chaperonin ATPase assay, HTRF ADP detection, 30 min; in the data active = activity change below about -30%
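Enzyme 40 or 20 nM (batch-dependent) in Tris pH 7.4/KCl/MgCl2/DTT; cpd 76 uM single point; ATP 10 uM; 30 min 37 °C; Transcreener ADP HTRF detection, 30 min RT; ratio 665/615.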
CtBP-E1A blk = inhibitors of CtBP/E1A interaction; AlphaScreen GST-E1A/His-CtBP binding, 1536-well; active compounds read low; activity change, % (no concentration beside the values); hit rate 0.49% among 340,000; AID 651724
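AlphaScreen with 125 nM GST-E1A and 125 nM His-CtBP (5X stocks) in Tris pH 8.0, 300 mM NaCl, BSA, Tween 20, TCEP. Compounds preincubated 2 h at 37 deg C, then glutathione donor/nickel acceptor beads added for 1 h at 37 deg C in dark.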
Eya2 inh = inhibitors of human Eya2 phosphatase activity. O00167. recombinant Eya2, OMFP fluorescence dephosphorylation (OMFP is methylfluorescein phosphate). Potency, µM (top dose mostly 76.9 µM), without a hit: at the highest dose activity, negative = inhibition, actives largely listed as inhibitors. hit rate 0.006% among 330,000. AID 488837; active = well fitted inhibition curve with a large enough effect; inconclusive = small, poorly fitted or top-dose-only effect, or effect the other way; also: potency is read from the fitted curve at half-maximal effect
Target sequence (O00167 whole entry, looked up): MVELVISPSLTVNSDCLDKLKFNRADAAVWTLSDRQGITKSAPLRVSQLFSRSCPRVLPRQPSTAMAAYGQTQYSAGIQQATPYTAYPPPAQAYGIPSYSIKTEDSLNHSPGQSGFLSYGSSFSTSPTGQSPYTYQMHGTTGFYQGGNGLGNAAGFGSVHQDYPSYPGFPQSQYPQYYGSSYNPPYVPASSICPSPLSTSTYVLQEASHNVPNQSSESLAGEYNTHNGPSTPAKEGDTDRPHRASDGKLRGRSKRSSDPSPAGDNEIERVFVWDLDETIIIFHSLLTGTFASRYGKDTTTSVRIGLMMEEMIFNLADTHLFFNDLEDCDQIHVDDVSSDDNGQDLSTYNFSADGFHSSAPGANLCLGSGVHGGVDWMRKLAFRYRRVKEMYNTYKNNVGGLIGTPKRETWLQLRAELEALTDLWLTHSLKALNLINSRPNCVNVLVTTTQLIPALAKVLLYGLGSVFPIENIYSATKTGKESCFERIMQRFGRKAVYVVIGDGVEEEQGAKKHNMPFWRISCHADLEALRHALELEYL
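Eya2 protein (added as 0.2 uM solution) was preincubated with compound for 10 min at ambient temperature in 50 mM HEPES pH 7.5, 50 mM NaCl, 5 uM MgCl2, 0.05% BSA, 1 mM DTT. OMFP (added at 50 uM) then reacted 10 min; fluorescence read at 485/525 nm.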
PI4K2A block = blocks human PI4K2A kinase activity. purified PI4K2A, ADP-Glo luminescence, 1 h; active compounds read low. activity change, negative = inhibition, % at 76.9 µM. hit rate 0.13% among 420,000. AID 1346378; in the data active = activity change below about -50%; inconclusive = mostly about -30% to -49%;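 also: -100% = wells without enzyme as full effect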
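PI4K2A activity was measured by ADP-Glo luminescence: enzyme (4 ug/mL stock) and phosphatidylinositol (1.2 mM stock) in Tris pH 7.5/MgCl2/EGTA/Triton X-100 buffer were reacted with ATP (300 microM stock) for one hour at ambient temperature.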
Six1-Eya2 blk = blocks human Six1 binding to Eya2; Q15475+O00167; AlphaScreen GST-Six1/His-Eya2 binding, biochemical; active compounds read low; activity change, % (concentration not given with the values); hit rate 0.56% among 360,000; AID 651725
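AlphaScreen luminescence read after one hour at 37 °C in darkness. Pin-transferred compounds met GST-Six1 and His-Eya2 protein (5X stock 250 nM/500 nM) plus glutathione donor and Ni-chelate acceptor beads (5X, 50 ug/mL).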
Starred values were filed as active, the others as inactive; u = inconclusive; x = no result given; [ ] = another dose, or the depositor's remark. Shown are actives, neighbours in structure and some others; about 0.97% of the full set was active somewhere. Rule as the data show it, unless noted: active = activity change below about -65%; inconclusive = mostly about -30% to -63%; inactive = weaker than that. Unless noted, % is scaled to controls: 0 for no effect and ±100 for the full control effect.

SMILES	CCT chaperon mod	CtBP-E1A blk	Eya2 inh	PI4K2A block	Six1-Eya2 blk
COc1cccc(/C=N/NC(=O)CNC(=O)C2COc3ccccc3O2)c1O (configuration not stated)	0	-83*	0%	4	u
O=C(O)c1cccc(N2C(=O)c3cc([N+](=O)[O-])cc4cc([N+](=O)[O-])cc(c34)C2=O)c1	0	-68*	-4%	-67*	-75*
CCOc1ccc(NC(=O)CN(C)C(=O)C2CC(=O)N(c3ccc4c(c3)OCCO4)C2)cc1OCC (configuration not stated)	-3	-5	-3%	3	-1
FC(F)c1nc2ccccc2[nH]1	-1	-25	-6%	1	11
O=[N+]([O-])c1ccc(O)c2cccnc12	1	-6	-13%	-3	-10
Cc1ccc2ccc3cccnc3c2n1	-2	-90*	x	2	u
COc1ccc(-c2cn3cc(C(=O)NN)ccc3n2)cc1	-3	12	-4%	-72*	-23
COc1ccc(C(=O)Nc2ccccc2C(=O)Nc2ccccc2C(=O)O)cc1	0	-77*	4%	-4	-66*
O=C(/C=C/c1ccccc1)Oc1cccc(C(=S)N2CCOCC2)c1	0	-5	3%	20	-69*
COC(=O)C1CCN(C2=C(NS(=O)(=O)c3ccc(Cl)cc3)C(=O)c3ccccc3C2=O)CC1	-1	-79*	6%	-5	-67*
CCNC(=O)[C@@H]1CCCN1C(=O)[C@H](CCCN=C(N)N)NC(=O)[C@H](CC(C)C)NC(=O)CNC(=O)[C@H](Cc1ccc(O)cc1)NC(=O)[C@H](CO)NC(=O)[C@H](Cc1c[nH]c2ccccc12)NC(=O)[C@H](Cc1cnc[nH]1)NC(=O)[C@@H]1CCC(=O)N1	x	x	x	-3	x
C[C@H](O)[C@@H]1CN2CCc3c([nH]c4ccc(-c5ccc6c(c5)OCO6)cc34)[C@@H]2C[C@@H]1N(C)C(=O)Nc1ccc(F)cc1	0	-22	x	-2	-29
COc1c(O)c(=O)n2c3ccccc3c3ccnc1c32	1	-82*	-28%	-2	-77*
COCc1ccc(O)c2ncccc12	3	-95*	13%	-11	-91*
COCCCNCCCCOc1ccc(Br)cc1Cl	0	12	-3%	7	5
Oc1ccc2ccccc2c1CNc1ccc2ccccc2c1	-37*	-23	x	6	-19
Cc1ccc(NC(=O)CC2S/C(=N/N=C3/NC(=O)CS3)NC2=O)cc1 (configuration not stated)	0	-23	15%	-1	-75*
CN(C)[C@@H]1C(=O)C(C(=O)NCN2CCCC2)=C(O)[C@@]2(O)C(=O)C3=C(O)c4c(O)cccc4[C@@](C)(O)C3C[C@@H]12 (some centres not stated)	x	x	x	-3	x
CC(C)Cc1nnc(NC(=O)c2cccc(S(=O)(=O)N3CCN(C)CC3)c2)s1	-1	9	11%	-4	0
O=C(c1ccco1)N1CCN(C(=O)c2cc(-c3ccccc3)nc3ccccc23)CC1	-3	-14	-6%	1	-9
COc1ccccc1NC(=O)CSC1=Nc2ccccc2C2=NC(CCC(=O)NCc3cccs3)C(=O)N12 (configuration not stated)	x	x	x	-1	x
CCCC(=O)NC(c1ccco1)c1cc([N+](=O)[O-])c2cccnc2c1O (configuration not stated)	-4	x	5%	-12	-92*
CCOC(=O)c1cc(OC(=O)c2cccc([N+](=O)[O-])c2)n(-c2ccccc2)n1	-35*	8	8%	-3	2
Cc1ccc(NC2=C(N3CCOCC3)C(=O)c3ccccc3C2=O)cc1	-1	-92*	-24%	u	-89*
CC(N)c1csc(Nc2cc(Oc3ccccc3)ncn2)n1 (configuration not stated)	2	-68*	x	4	u
SMILES	CCT chaperon mod	CtBP-E1A blk	Eya2 inh	PI4K2A block	Six1-Eya2 blk
COc1cccc(NC(=O)C(C)n2c(=O)cc(C(F)(F)F)c3c(C)nn(C)c32)c1 (configuration not stated)	x	x	x	8	x
CCC(C)c1ccc(NC(=S)NCCn2cc(Cl)cn2)cc1 (configuration not stated)	-39*	-1	-1%	17	-5
Fc1ccc(-c2cn3cc(Cc4ccccc4)sc3n2)cc1	x	x	x	-7	x
Cc1c(C(=O)N(C)C)sc2nc(-c3ccccn3)[nH]c(=O)c12	-2	-97*	4%	-9	-89*
COc1ccc2[nH]c(C(=O)Nc3ncc(C)cc3Br)cc2c1	0	-14	5%	3	-9
CN(c1ccc(F)cc1)S(=O)(=O)c1ccc(Cl)c(C(=O)OCC(=O)NCc2ccco2)c1	-31*	x	2%	1	3
COc1ccc(N2CCN(C(CNC(=O)C(=O)NCCCO)c3ccco3)CC2)cc1 (configuration not stated)	-69*	x	14%	-3	-1
O=C1c2ccccc2-c2nnc(-c3ccc(F)cc3)cc21	-3	-1	-18%	-23	1
Cc1ccc(-c2cc3c(nn2)-c2ccccc2C3=O)cc1	-5	-19	-14%	-63*	-14
Cn1ccnc1SCC(=O)NC12CC3CC(CC(C3)C1)C2	-1	-3	-6%	1	0
CN1[C@@H]2CC[C@H]1CC(NC(=O)n1c(=O)[nH]c3ccccc31)C2 (some centres not stated)	x	x	x	1	x
O=C(N/N=C/c1c(O)ccc2ccccc12)c1ccc[n+](CCO)c1	2	-90*	-3%	1	-91*
Cc1ccc(CNC(=O)c2ccc(Cn3c(SCc4ccc(F)cc4)nc4cccnc43)cc2)o1	x	x	x	-2	x
O=S(=O)(O)c1cccc2c(N=Nc3ccc(O)c4ncccc34)cccc12	0	-92*	-9%	-23	32
O=C(N/C(=C/c1ccc(Br)cc1)C(=O)N1CCCC1=O)c1ccco1	-1	-93*	-1%	7	-10
O=[N+]([O-])c1cc(F)cc(F)c1Nc1ccc(F)cc1	0	-67*	x	-2	u
O=C(N/N=C/c1ccccc1O)C1SCCCS1	-1	-95*	-1%	-5	-92*
O=c1[nH][nH]cc1C=Nc1ccccc1O	-1	-83*	-9%	1	-77*
CCOC(=O)N1CCN(c2cc(NCCC(=O)O)c3c4c(onc24)-c2ccccc2C3=O)CC1	-6	-70*	u	-57*	-69*

Bioassay records (PubChem)
